The values that follow come from paper PMC12136788.

The full ranking holds about 24,000 sequences; the median of “enrichment r” is about 0.99, and the highest 2% start at about 3.7. The full list was thinned out, with the highest values kept by preference.

The labels stand for the following.
T1: UNK ZnF1-3 (human, UniProt Q9C0B0 31-174)
T1 sequence: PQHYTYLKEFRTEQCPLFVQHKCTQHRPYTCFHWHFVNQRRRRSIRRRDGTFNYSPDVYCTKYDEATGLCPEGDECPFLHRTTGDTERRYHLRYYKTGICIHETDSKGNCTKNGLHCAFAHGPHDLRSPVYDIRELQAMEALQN

B1: chr18:46858332:46858333:-_ENSG00000141627_ENST00000269445|hu_hu|FALSE|FALSE (ssRNA)
RNA: GGGAGUUCUACAGUCCGACGAUCCGACUGCUGAGGGAAAACAUGGGCCCCUGGAGGAGGUGGCUUUUCUUGUCUGAUAAAGUUAUAUAAUAAGGUCUUCACAAGUUUGCUGGUGUAUGGAAGACAUGGACCUCGCAUCAAAUACAACAGAGGAUUGAGCAUCA
B2: chr8:108054885:108054886:-_ENSMUSG00000013160_ENSMUST00000013304|mus_mus|FALSE|FALSE (ssRNA)
RNA: GGGAGUUCUACAGUCCGACGAUCUGAACGCUGGUGCAGUGUGCCUGUGAUUAGCAGGAUCACGUUGUCAAUCAUGUAGCUAUAAGUUAUGAAGUCCAGGAAGCUGGCGAGCGGCUCAUAAGCAUGGUUUCUCAUGUGGCGGAACAACAGAGGAUUGAGCAUCA
B3: chr1:35656432:35656433:-_ENSG00000116560_ENST00000357214|perfect_dup|motif|central (ssRNA)
RNA: GGGAGUUCUACAGUCCGACGAUCAGAUCUUCCGCGAUCAUCCACAAUUACAACAGCCCUUUCAAUAGGACCAAACUGGCGGAAGGCCUCUUCCAAAAGUUCGUUGGAAACAUAAGGAGAGAGAUUUCGAACAGACAGGGCUGCCAACAGAGGAUUGAGCAUCA
B4: 17381947_17386413_246_CDS_ENSMUSG00000041720_ENSMUST00000036161|mouse|control|control (ssRNA)
RNA: GGGAGUUCUACAGUCCGACGAUCGCAGAAGCUGAAGCUCUCUGCAACUGGGAGGUUACCUCUGCCUUUCCGAGCUGUGCUUUCUUCUACCCAAUACACUUUUGGAAGACCCCUGAGAAGUCGAAGAAGAUAAGGAACAACACACAACAGAGGAUUGAGCAUCA
B5: 235582851_235590549_671_CDS_ENSG00000116957_ENST00000366601|human|control|control (ssRNA)
RNA: GGGAGUUCUACAGUCCGACGAUCAUUAAGGACUUCCAGGUGUCUGAGCUGAUCAGCAAUGUGUAUCACUUCAUCCCAUGAUGACAACAGGUUUUUUGACAAAUCUACCUUUCUGAUAUUAGGACAUGCUUCAGCAACUCCUCCCAACAGAGGAUUGAGCAUCA
B6: chr5:74677807:74677808:-_ENSG00000113163_ENST00000380494|hu_mus|motif|central (ssRNA)
RNA: GGGAGUUCUACAGUCCGACGAUCACGGACACAUCGAUUGUUCAGAGGAGCACUAUCAUGAUCCACAGAAAAAUUACAAACGGUCCAAGUUUCAGGAUCAUUUUCAGUCAAGGCUGGGAUCUUUCGAAUAGCAGAAAGAUACAGCAACAGAGGAUUGAGCAUCA
B7: chr16:94690093:94690094:+_ENSMUSG00000040785_ENSMUST00000117648|mus_hu|mus_mus_mus_hu_True|18_78 (ssRNA)
RNA: GGGAGUUCUACAGUCCGACGAUCGGGCUGGGAUGACGGACACACAGCCUCGAUUCCGGUAAAAAAAAGUCUUAGUCGAUACUAAUUAAAAAGUGUUAAUGAUUUUUGAAAAUCAGAUGUAGAUUAAAAAAGAUGAAAAGCAAACAACAGAGGAUUGAGCAUCA
B8: chr16:94690093:94690094:+_ENSMUSG00000040785_ENSMUST00000117648|mus_hu|mus_mus_mus_hu_True|18_98 (ssRNA)
RNA: GGGAGUUCUACAGUCCGACGAUCGGGCUGGGAUGACAGCAGACAGCCCUCGAUUCCAGGGGGAAAAAGUCUUAGUCGAUACUAAUUAAAAAGUGUUAAUGAUUUUUGAAAAUCAGAUGUAGAUUAAAAAAGAUGAAAAGCAAACAACAGAGGAUUGAGCAUCA
B9: chr16:94690093:94690094:+_ENSMUSG00000040785_ENSMUST00000117648|mus_hu|mus_mus_mus_hu_True|1_68 (ssRNA)
RNA: GGGAGUUCUACAGUCCGACGAUCGGGCUGGGAUGACGGACACACAGCCUCGAUUCCAGGGGGAAAAAAAAAUAGCCGAUACUAAUUAAAAAGUGUUAAUGAUUUUUGAAAAUCAGAUUACAUCUAUAAAAGAUGAAAGCACUUCAACAGAGGAUUGAGCAUCA
B10: chr16:94690093:94690094:+_ENSMUSG00000040785_ENSMUST00000117648|mus_hu|mus_mus_mus_hu_True|8_98 (ssRNA)
RNA: GGGAGUUCUACAGUCCGACGAUCGGGCUGGGAUGACAGCAGACAGCCCUCGAUUCCAGGGGGAAAAAGUCUUAGUCGAUACUAAUUAAAAAGUGUUAAUGAUUUUUGAAAAUCAGAUUACAUCUAUUUGAAUCAUAAAGCAAACAACAGAGGAUUGAGCAUCA
B11: chr17:6086338:6086339:+_ENSMUSG00000034345_ENSMUST00000039487|mus_mus|motif|central (ssRNA)
RNA: GGGAGUUCUACAGUCCGACGAUCUGACUGAAAUAUAAAAUCCAGUAGUGCUCCAAUACAGCUAGAGUGUCCAUAAAAAUCGGUCUUCUACUUAAUUCUUAGUAUCAGGUGUGUAAGUAACAAUCCACUGGAAAGUUUACAUUACAACAGAGGAUUGAGCAUCA
B12: chr16:94690093:94690094:+_ENSMUSG00000040785_ENSMUST00000117648|mus_hu|mus_mus_mus_hu_True|68_78 (ssRNA)
RNA: GGGAGUUCUACAGUCCGACGAUCGGGCUGGGAUGACGGACACACAGCCUCGAUUCCGGUAAAAAAAAAAAAUAGCCGAUACUAAUUAAAAAGUGUUAAUGAUUUUUGAAAAUCAGAUUACAUCUAUAAAAGAUGAAAAGCAAACAACAGAGGAUUGAGCAUCA
B13: chr16:94690093:94690094:+_ENSMUSG00000040785_ENSMUST00000117648|mus_hu|mus_mus_mus_hu_True|18_38 (ssRNA)
RNA: GGGAGUUCUACAGUCCGACGAUCGGGCUGGGAUGACGGACACACAGCCUCGAUUCCAGGGGGAAAAAGUCUUAGUCGAUACUAAUUAAAAAGUGUUUUUAUAAUUGGAAAAUCAGAUGUAGAUUAAAAAAGAUGAAAAGCAAACAACAGAGGAUUGAGCAUCA
B14: chr16:94690093:94690094:+_ENSMUSG00000040785_ENSMUST00000117648|mus_hu|mus_mus_mus_hu_True|48_48 (ssRNA)
RNA: GGGAGUUCUACAGUCCGACGAUCGGGCUGGGAUGACGGACACACAGCCUCGAUUCCAGGGGGAAAAAGUCUUAGUCGAUACUAAUUUAAAAAGUAUAAUGAUUUUUGAAAAUCAGAUUACAUCUAUAAAAGAUGAAAAGCAAACAACAGAGGAUUGAGCAUCA

This assay deals with T1, UNK ZnF1-3. Kind of assay: nsRBNS (natural sequence RNA bind-n-seq); RBNS binding buffer (assumed for nsRBNS): 25 mM Tris pH 7.5, 150 mM KCl, 3 mM MgCl2, 0.01% Triton X-100, 500 ug/ml BSA, 20 U/ml SUPERase-In, 4 C; UNK is unkempt and MSI1 is Musashi-1; names of the RNAs are library labels; protein concentration not given here; high values mean tight binding.
As for B1, the binding signal was 2.32 enrichment R. In the case of B2, the binding signal turned out to be 0.896 enrichment R.

B3: the binding signal came out at 1.13 enrichment R. Consider B4, for which the binding signal is 0.848 enrichment R.

B5 had a binding signal of 0.938 enrichment R.

The molecule B6 registered a binding signal of 1.36 enrichment R. On to B7, for which the binding signal came to 3.5 enrichment R. As for B8, the binding signal worked out at 4.09 enrichment R. Molecule B9 displayed a binding signal of 1.12 enrichment R. Turning to B10, the binding signal is 0.999 enrichment R.

B11 displayed a binding signal of 0.812 enrichment R. B12: the binding signal was found to be 5.49 enrichment R.

Turning to B13, the binding signal was 3.69 enrichment R. Regarding B14, the binding signal came to 0.836 enrichment R.
